Measured values: PubChem BioAssay AID588335 (The Scripps Research Institute Molecular Screening Center, 2011)
The campaign covered roughly 360,000 compounds. About 4,500 (1.2%) were called active. Rule as the data show it: active = inhibition above about 30%; inactive = the rest. What follows is part of a selection rich in actives, with near analogues and random picks from the rest.

assay: inhibition of GDH and TPI enzymes – biochemical, absorbance, full deck, artefact control for M. tuberculosis FBA inhibitor project, primary screen (AID 588335); details: GDH-TPI coupled enzyme counterscreen, NADH absorbance; at 4.8 µM; active compounds read high;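 also: 0% = DMSO wells and 100% = wells lacking the enzyme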

Structure (SMILES) | inhibition
N#C/C(C(=S)Nc1ccccc1)=C1/NN=C(N2CCOCC2)N1c1ccccc1 | 6.29% (inactive)
CCN1C(=NCCc2cccnc2)N[C@@H](c2ccccc2)[C@H](C(=O)OC)[C@H]1C | -8.4% (inactive)
CC(C)(C)c1ccc(NC(=O)COC(=O)CCc2nc3ccccc3c(=O)[nH]2)cc1 | 3.69% (inactive)
Cc1ccc(Cc2nnc(SCC(=O)Nc3ccc(C)cc3C)[nH]c2=O)cc1 | 4.83% (inactive)
CC1(C)CC(=O)C2=C(C1)N=C1SCCC(=O)N1C2c1ccc(C(F)(F)F)cc1 (configuration not stated) | 31% (active)
Cc1ccccc1-n1c(C)cc(/C=N/NC(=O)c2ccc(CN3CCOCC3)cc2)c1C | 18.1% (inactive)
Cc1ccc(-c2csc(C(C#N)=C(O)CN3CCN(C(=O)c4ccco4)CC3)n2)cc1 | 21.6% (inactive)
CCN(CC)c1ccc(/C=N/Nc2nc(C)cc(=O)[nH]2)cc1 | 37.7% (active)
Cc1cc(-c2n[nH]c(=S)n2/N=C/C(Br)=C/c2ccccc2)n[nH]1 | 7.17% (inactive)
O=C(CNC(=O)c1ccccc1Br)NNC(=O)c1cccs1 | -3.45% (inactive)
COc1cc(C=NC2CCCCC2)ccc1O | 32.4% (active)
CCOCCCNC(=O)C(NC(=O)c1ccc(=O)[nH]c1)c1ccc(Cl)cc1 (configuration not stated) | 14.7% (inactive)
COc1cccc(-n2c(SCC(=O)NC3CCCCC3)nc3n[nH]c(C)c3c2=N)c1 | 0.37% (inactive)
CCc1ccc(-c2cc3c(=O)n(CC(=O)NCCCN4CCN(Cc5ccccc5)CC4)nc(C)n3n2)cc1 | 5.56% (inactive)
Cc1cc(/C=N/n2cnnc2)c(C)n1-c1ccc2ncccc2c1 | 15% (inactive)
Cc1ccc(-c2nc3ccccc3[nH]c2=O)cc1 | 32.1% (active)
O=C(CN1C(=O)S/C(=C\c2ccccc2Cl)C1=O)NC1C=CS(=O)(=O)C1 (configuration not stated) | 35.4% (active)
Cc1[nH]n(C)c(=O)c1C(=O)c1c(-c2c(Cl)cccc2Cl)noc1C | 10.3% (inactive)
CC1CCN(C2=NC(=O)/C(=C/c3cn[nH]c3-c3ccccc3)S2)CC1 | 33.8% (active)
CN(C)Cc1ccc(F)cc1Sc1cc(Cl)ccc1Cl | 6.23% (inactive)
COc1cccc(Nc2ncccc2C(=O)O)c1 | 11.1% (inactive)
NC(=O)CCC(NS(=O)(=O)c1ccc(Cl)cc1)C(=O)NCc1ccccc1Cl (configuration not stated) | 5.93% (inactive)
CSc1nc2nc3c(c(=O)n2[nH]1)CCC3 | 5.66% (inactive)

Structure (SMILES) | inhibition
Cc1cn(C2CC(O)C(CO)O2)c(=O)n(CCCc2ccccc2)c1=O (configuration not stated) | -7.8% (inactive)
CN1C(c2ccc(F)cc2)=CS/C1=C(/C#N)c1nnc2n1-c1ccccc1SC2 | 18.8% (inactive)
Cc1cc2c(C)nc(N/N=C/c3ccccc3)nc2o1 | 28.5% (inactive)
O=C(COc1ccc2ccc(=O)oc2c1)NCC(O)c1ccccc1 (configuration not stated) | 7.87% (inactive)
O=C1NC(=O)C(CCc2ccccc2)(c2ccccc2)N1 (configuration not stated) | 2.63% (inactive)
CC(C)CC1(C(=O)NCc2ccccn2)C=CCN1C(=O)c1ccccc1 (configuration not stated) | 1.72% (inactive)
CCCCNC(=O)CSc1nc2n[nH]c(C)c2c(=N)n1-c1cccc(Cl)c1C | 33.5% (active)
CCOC(=O)CN(C(=O)CN1CCOCC1)c1ccc(Br)cc1 | 9.62% (inactive)
CCOC(=O)c1c(NC(=S)SC)sc(C(=O)N2CCc3ccccc3C2)c1C | 1.83% (inactive)
Cc1ccc2c(c1)C1C[N+](C)(CC(=O)c3ccccc3)CCC1N2C(=O)c1ccccc1Cl (configuration not stated) | -8.62% (inactive)
Cc1cc(=O)oc2cc(NC(=O)C3CC(=O)N(Cc4ccccc4)C3)ccc12 (configuration not stated) | 19.6% (inactive)
CN1CCN(C(=O)/C(=C\c2ccc3c(c2)OCO3)NC(=O)c2cccs2)CC1 | 13.8% (inactive)
Cc1cc(C)cc(OCC(=O)NNC(=O)c2cc3ccccc3oc2=O)c1 | 11.9% (inactive)
COc1ccccc1/C=C1\SC(=O)N(CCC(=O)N(C)C2CCS(=O)(=O)C2)C1=O (configuration not stated) | 26.5% (inactive)
C=CCn1c(=NC(=O)c2ccc(S(=O)(=O)N3CCCC3)cc2)sc2cc(NC(C)=O)ccc21 | 28.4% (inactive)
NC(=O)CN1CCCC1c1ccc2c(c1)OCCO2 (configuration not stated) | -7.41% (inactive)
COCCn1cnnc1SCC(=O)Nc1cccc(S(=O)(=O)N2CCCCC2)c1 | -5.42% (inactive)
COc1ccc(NC2=CC(=S)NC(C)(C)C2)cc1 | 31.3% (active)
COCCN1C(=O)C(=O)/C(=C(/O)c2ccc(S(=O)(=O)N3CCCCC3)cc2)C1c1ccc(OC)c(OC)c1 (configuration not stated) | 33.3% (active)
O=C(NNC1=NCCC1)c1cccc(S(=O)(=O)N2CCCCC2)c1 | 5.45% (inactive)
CC1(C)COC(c2cccn2Cc2ccccc2Cl)=N1 | 12.7% (inactive)
COc1cccc(C(=O)Nc2nnc(S(=O)(=O)N3CCOCC3)s2)c1 | 23.5% (inactive)
O=C(/C=C/c1ccc2c(c1)OCCO2)c1ccc(O)cc1 | 37.5% (active)

Structure (SMILES) | inhibition
Cc1ccc(NC(=O)/C(=C/c2ccc([N+](=O)[O-])cc2)NC(=O)c2ccccc2)cc1 | 49.4% (active)
O=C(O)c1ccc(N/N=C/c2ccc3ncccc3c2)cc1 | 34% (active)
O=C(COc1ccc2oc3c(c2c1)CCCC3)Nc1ccccn1 | -3.77% (inactive)
O=C(NCCN1CCN(Cc2ccccc2)CC1)c1cc2c(=O)[nH]c3ccccc3c2s1 | 24.2% (inactive)
O=C(c1cccs1)C1C(c2ccc(Br)cc2)NC(=S)NC1(O)C(F)(F)F (configuration not stated) | 12.2% (inactive)
CCOc1ccc(NC(=O)CN(C)CC(=O)NC(C)c2ccccc2)cc1OCC (configuration not stated) | 11% (inactive)
CC1(C)CC(N(Cc2ccccc2)C(=O)Cc2ccccc2)CCO1 (configuration not stated) | -7.26% (inactive)
CSc1ccccc1NC(=O)c1cnc2sc(C)cn2c1=O | 32.6% (active)
CC(=O)c1sc(NC(=O)C2=NN(c3ccccc3)C(=O)CC2)nc1C | 29.1% (inactive)
Cc1ccc(C(=O)O)cc1N1C(=O)CCCC1=O | 2.24% (inactive)
Cn1nccc1/C=N\NC(=O)c1ccc(Cl)cc1 | -10.2% (inactive)
COc1ccc(CNC(=O)c2c(C)cc(=O)oc2C)cc1OC | 5.96% (inactive)
CN(C)c1ccc(C=NCCc2ccc(S(N)(=O)=O)cc2)cc1 | 54.4% (active)
Cc1ccc(C(=O)Nc2ccn(C)n2)cc1 | -9.27% (inactive)
Cc1cc([N+](=O)[O-])c(-c2ccc(/C=N/n3cnnc3)o2)cc1Cl | 34.8% (active)
O=C(NCCCNC(=O)c1ccccc1Cl)c1cnccn1 | -2.33% (inactive)
O=C(NCc1ccc2c(c1)OCO2)c1cc2c(s1)CS(=O)(=O)C2 | 3.7% (inactive)
CC1CCN(C(=O)c2ccc(S(=O)(=O)Cc3cc(F)ccc3F)c([N+](=O)[O-])c2)CC1 | 2.21% (inactive)
Cc1ccccc1/C=C\c1nc(O)c([N+](=O)[O-])c(=O)[nH]1 | 34.9% (active)
COc1ccc(/C=N/n2nnnc2N)cc1OC | 21.5% (inactive)
Cc1ccc(NC(=O)c2nc[nH]c2C(=O)N2CCCCC2)c(C(=O)c2ccccc2)c1 | 16.6% (inactive)
CCCn1c(=S)[nH]c2ccc(C(F)(F)F)cc21 | 2.44% (inactive)
COC(=O)C1(C)CC1(c1ccccc1)c1ccccc1 (configuration not stated) | 4.61% (inactive)

Structure (SMILES) | inhibition
COc1ccc(-c2ccc(OC(=O)NC3CCS(=O)(=O)C3)cc2)cc1 (configuration not stated) | -7.23% (inactive)
CN(C)S(=O)(=O)c1cccc(NC(=O)COc2ccc3ccccc3c2)c1 | 0.32% (inactive)
Cc1nonc1C(=O)N/N=C/c1ccc(O)cc1 | 29.1% (inactive)
CCOC(=O)c1c(NC(=S)NC(=O)/C=C/c2cccs2)sc(C)c1C | -3.37% (inactive)
O=C(NCc1cccnc1)c1cccnc1Sc1ccc(Cl)cc1 | -0.62% (inactive)
COc1cccc(/C=C(/CC(=O)Nc2ccc(N3CCOCC3)cc2)c2nc3ccccc3s2)c1 | 32.1% (active)
COc1cc(/C=N\Nc2nc(-c3cccs3)c(NC(C)=O)s2)ccc1O | 34.8% (active)
Nc1ncnc(Nc2cccc(Cl)c2Cl)n1 | 6.09% (inactive)
CCCCNC(=O)N1CCN(S(C)(=O)=O)CC1 | -0.96% (inactive)
O=c1cc(N2CCCCC2)c(-c2ccccc2)nn1Cc1cccc(F)c1 | 10.7% (inactive)
CCc1nn(CC(=O)N2CCN(c3cc(C)ccc3C)CC2)c(=O)c2cc3occc3n12 | 3.06% (inactive)
O=C1NC(c2ccccc2)CCC1(Cl)Cl (configuration not stated) | 3.97% (inactive)
CC1CCc2c(sc(NC(=O)c3ccc(Cn4cc(Br)cn4)o3)c2C(N)=O)C1 (configuration not stated) | 7.5% (inactive)
Cc1ccccc1-n1cc(CNC(=O)CC2C(=O)NCCN2C/C=C/c2ccccc2)cn1 (configuration not stated) | -1.22% (inactive)
CC(C(=O)Nc1ccc(F)c(F)c1F)N1CCCCCC1 (configuration not stated) | -6.72% (inactive)
COc1ccccc1/C=C/C(=O)NC(=S)N1CCOCC1 | 18.2% (inactive)
O=C(/C=C/c1ccco1)NC(=S)N1CCCCC1 | 10.6% (inactive)
Cc1ccc(NC(=O)C(=O)NCc2ccco2)c(C)c1 | 2.52% (inactive)
COc1ccccc1-n1ccnc(SCC(=O)NC2CCCCC2)c1=O | 7.32% (inactive)
O=C(N/N=C/c1ccsc1)c1cc(O)cc(O)c1 | 4.09% (inactive)
N=c1ccccn1Cc1ccccc1 | -9.4% (inactive)
Cc1ccc(NN=Nc2nc3c([nH]2)c(=O)n(C)c(=O)n3C)cc1 | 2.21% (inactive)
CC1C=CCC2C(=O)N(c3cccc(C(=O)N4CCCCCC4)c3)C(=O)C12 (configuration not stated) | 5.39% (inactive)
